# Screen size: about 48,000 compounds; about 13,000 (27%) showed an effect of 50% or more. This is one part of the list.
# Tested on: Wolbachia pipientis
# Experiment: Anti-Wolbachia Cell-Based Screen
# Assay type: functional
# Set-up: scale not given: in the data most compounds retested in dose-response had high values
# Details: 5 µM
row,Compound,Percent Effect
1,O=C(C1CCCC1)N1C[C@@H]2CCN(c3cccnc3)C[C@@H]2C1.O=C(O)C(F)(F)F,-15.19%
2,Cc1ccc(C(=O)NCC(O)c2cnn(C)c2)c(Br)c1 (configuration not stated),99.45%
3,Cc1cc(NC(=O)CNc2ccc(Br)cc2F)on1,-13.69%
4,Fc1ccc(OCC2CCCO2)c(NCc2noc(C3CC3)n2)c1 (configuration not stated),2.456%
5,O=S(=O)(c1ccccc1)N1CCCC1c1cc[nH]n1 (configuration not stated),100.7%
6,COC(=O)c1ccc(N2CCN(C(=O)c3cc(C)on3)C(C)C2)cc1 (configuration not stated),-4.868%
7,COc1cccc(-c2cnc3n2CCC32CCN(C(C)=O)CC2)c1,0.6434%
8,O=C1CN(C(=O)c2ccc(Cl)cc2)CC(O)CN1Cc1cccs1 (configuration not stated),98.52%
9,N#CCCN(c1ccc(F)cc1)S(=O)(=O)CC1CCCCO1 (configuration not stated),-8.338%
10,O=C(NCCN1CCNC1=O)c1cnc(-c2cccnc2)nc1,91.56%
11,CCOCC(O)CN1CCN(C(=O)c2cccc3[nH]ncc23)CC1 (configuration not stated),-8.301%
12,CC(NCc1cnc(C2CCC2)s1)c1cccc(-n2cccn2)c1 (configuration not stated),-14.57%
13,COCC(=O)N(C)Cc1ccc(OCc2cccs2)cc1,1.693%
14,CS(=O)(=O)N1CCN(Cc2c(O)ccc3oc4c(c23)CCCC4)CC1,-24.14%
15,COc1ccc(CN(C)[C@@H]2CN(C(=O)c3cncs3)C[C@H]2O)cc1,107.9%
16,CC[C@@H](c1ccccc1)n1c(CCN)n[nH]c1=O,91.36%
17,CCOCCCNC(=O)c1cc(C)nc(N2CCCC2)n1,24.14%
18,CC(C)NS(=O)(=O)c1cc(C(=O)O)cc(-n2cc3c(n2)CCC3)c1,-3.943%
19,CN(C)C(=O)NCc1nnc2n1CCN(Cc1cccs1)C2,-18.34%
20,Cc1cnc(C(=O)Nc2cc(F)ccc2OCC2CCCO2)cn1 (configuration not stated),-2.263%
21,CO[C@@H]1CN(c2ccccc2)S(=O)(=O)[C@@]12CCN(Cc1ccccc1)C2,116.8%
22,Cc1cc(C)n(C2CN(CCC(=O)NCCc3ccccc3)C2)n1,114.1%

row,Compound,Percent Effect
1,CC(C)N1CCc2[nH]nc(C(=O)N3CCOCC3)c2C1.O=C(O)C(F)(F)F.O=C(O)C(F)(F)F,-15.4%
2,CCOC(C(=O)N1CCn2c(C)nnc2C1)c1ccccc1 (configuration not stated),-1.753%
3,Cc1cc(NC(=O)N(C)C2CCCN(c3ccccc3)C2=O)n(C)n1 (configuration not stated),12.64%
4,CNc1cnc(CC2COCCN(Cc3ccccc3)C2)cn1 (configuration not stated),100%
5,CN(C)C(=O)N1CCc2ccc(=O)[nH]c2CC1,-8.1%
6,O=C(c1ccncc1)N1CCC(O)(Cn2ccc3ccncc32)CC1,-4.152%
7,COc1ccc(-c2ccnc3nc(N4CCCCC4)[nH]c(=O)c23)cc1,107.2%
8,COc1ccc(F)c(NCc2cnn(C3CCS(=O)(=O)C3)c2)c1 (configuration not stated),7.936%
9,CCOc1ccccc1CNC(=O)NCC(c1cnn(C)c1)N(C)C (configuration not stated),-20.46%
10,CCCc1cc(C(=O)N[C@@H](CO)[C@@H](O)c2ccccc2)n(C)n1,130.2%
11,Cc1nn(C)cc1CN1CCCn2nc(CNC(=O)C3CCC3)cc2C1,-11.1%
12,CCCN1CCCN(c2ncccc2C(=O)N2CCCCC2)CC1,6.513%
13,NS(=O)(=O)CCNC(=O)CCc1cc(Br)cs1,1.171%
14,CCc1ccc(CNC(=O)Nc2cc(C)on2)s1,-14.37%
15,CC1(NC(=O)Cc2csc(C(C)(C)C)n2)CCS(=O)(=O)C1 (configuration not stated),-4.538%
16,COCCN1C[C@H]2CCN(C(=O)Nc3ccccc3C)CC[C@H]2S1(=O)=O,-14.97%
17,COc1cccc(-c2cc(CN)ccc2F)c1F,-9.579%
18,CC(C)=CCC/C(C)=C\CNCc1ccco1,-4.355%
19,COc1cc(C(=O)N2CCCC(CNS(C)(=O)=O)C2)cc(OC)c1C (configuration not stated),0.06204%
20,Cc1ccc(C2(CN3CCN(Cc4cncn4C)CC3)CC2)cc1.Cl,158.8%
21,c1cc(CCN2CCC(c3n[nH]c(C4CC4)n3)CC2)ccn1,9.327%
22,CCOc1ccc(CC(=O)N2CCCC2c2cc(C)on2)cc1 (configuration not stated),5.942%

row,Compound,Percent Effect
1,Cc1cc(=O)n(C)cc1NC(=O)Cc1ccc(C(F)(F)F)cc1,-20.5%
2,CCCNC(=O)CSCc1ccc(S(=O)(=O)N(C)C)o1,-0.4398%
3,CS(=O)(=O)c1ccc(OCCNCc2cccc(F)c2)cc1,-4.841%
4,O=C(Cc1ccsc1)N1C[C@@H]2COC[C@]2(COCc2cccnc2)C1.O=C(O)C(F)(F)F,-1.782%
5,CN(C)C(=O)c1cc2c(nc1NCC1CC1)CCN(CC1CC1)CC2,87.77%
6,COCCCNc1ncc(-c2cccc(F)c2)c(-c2nccn2C)n1,116.3%
7,Cc1cc(C(=O)N2CCCC2c2nc(C)cc(O)n2)on1 (configuration not stated),93.31%
8,CN(C)S(=O)(=O)N1CCC(OCCCc2ccccc2)C1 (configuration not stated),-12.64%
9,CC(=O)N1CC[C@H](c2nc3cc(C)ccc3o2)C1,-3.722%
10,O=C(NCc1cccc(F)c1)N1CCC2(CC(=O)N(c3ccsc3)C2)C1 (configuration not stated),6.273%
11,CC(=O)N1CCCCCC1C1CCN(Cc2nnc(C(C)(C)C)o2)CC1.Cl (configuration not stated),-4.894%
12,Cc1cnn(CC2CCN(CC(O)c3ccc(F)cc3)CC2)c1 (configuration not stated),-5.813%
13,O=C(NC1CC1)C1CCc2nnc(-c3cccc(C(F)(F)F)c3)n21 (configuration not stated),107.7%
14,Cc1cnc(N2CC[C@@H]3CN(Cc4ccncc4)CCO[C@@H]3C2)nc1.O=C(O)C(F)(F)F.O=C(O)C(F)(F)F,-11.53%
15,Cc1nccc([C@H]2C[C@@H]3CCN(S(=O)(=O)C4CC4)C[C@H]3O2)n1,101.1%
16,Cn1cc(C2CCCN2C(=O)Cc2n[nH]c3ccccc23)cn1 (configuration not stated),-7.231%
17,CS(=O)(=O)c1ccc(CN2CCCCC2c2ccc(F)cc2)cc1 (configuration not stated),14.88%
18,CC(=O)Nc1ccc(CCC2(NC(=O)C3CCCO3)CCCCC2)cn1 (configuration not stated),144.1%
19,Fc1cccc(N2CCCC3(CN(Cc4ccccn4)CCO3)C2)c1.O=C(O)C(F)(F)F.O=C(O)C(F)(F)F.O=C(O)C(F)(F)F (configuration not stated),-3.088%
20,Cc1nc2cc(C(=O)N(CCC#N)CC3CCCO3)ccc2[nH]1 (configuration not stated),103.2%
21,Cn1cc(CCCN2CCN(C(=O)c3cccc(O)c3)CC2)cn1,-1.766%
22,CC(C#N)CN(C)Cc1ccc(Cl)c2cccnc12 (configuration not stated),-6.534%

row,Compound,Percent Effect
1,CC(C)CN1CCCn2nc(CNC(=O)NC(C)(C)C)cc2C1,-2.187%
2,CN(C)c1nc(N)nc(CN2CCC(c3ccccc3)CC2)n1,-7.992%
3,Cc1ccc2c(n1)N(Cc1cccnc1)CCN(C(=O)C1CC=CC1)C2,112.8%
4,O=C(C1CCCC1)N1CCC(C(O)c2ccc(F)cc2)CC1 (configuration not stated),-1.378%
5,c1cnnc(N2CCCC(NCc3ccncc3)C2)c1 (configuration not stated),0.6717%
6,CCc1nnc2n1CCN(CC(=O)Nc1cc(C)on1)C2,-12.71%
7,CCc1nccn1C1CCCN(C(=O)Cc2cn3ccccc3n2)C1 (configuration not stated),11.58%
8,CCN(C(=O)c1cc2c([nH]c1=O)CCCC2=O)C1CCCCC1,14.13%
9,Cc1nc(C(C)(C)NC(=O)Nc2ccccc2)no1,-20.84%
10,COc1cccc(C(CO)NC(=O)NC(C)C)c1 (configuration not stated),-12.05%
11,N#Cc1ccc(CNC(=O)C2=NN(c3ccccc3)C(=O)CN2)cc1,-19.54%
12,COc1cc(C(=O)N2Cc3cnc(C(C)(C)C)nc3C2)ccn1,-33.89%
13,O=C1C(NCc2ccccc2O)CCN1Cc1ccccc1 (configuration not stated),-5.18%
14,CN1CCOC[C@H]1c1nc(-c2ccccc2)c[nH]1,1.409%
15,N#Cc1ccccc1N1CCCN(CC(=O)Nc2ccccc2Cl)CC1,11.85%
16,CC(NC(=O)c1cccc(CN2CCN(C)CC2)c1)c1ccccn1 (configuration not stated),-0.367%
17,Cc1nn(C)c(C)c1CCNC(C)c1ccc(-n2ccnc2C)cc1 (configuration not stated),-1.532%
18,Fc1cnc(N2CCCC3(CCN(c4ncccn4)C3)C2)nc1 (configuration not stated),88.49%
19,Cc1ccc(CN2C[C@@H]3CCCO[C@@H]3[C@H](NC(=O)CC3CC3)C2)s1.O=C(O)C(F)(F)F,2.329%
20,Cc1cc(N(C)C)nc(N2CCn3c(nnc3C(C)C)C2)n1,-5.2%
21,Cc1ccc(S(=O)(=O)N2CCN(CCCn3ccnc3)CC2)cc1,-7.959%
22,CCS(=O)(=O)N1CCC2(CC1)CN(Cc1ccccn1)C(=O)CO2.O=C(O)C(F)(F)F,-5.616%

row,Compound,Percent Effect
1,COc1ccc(S(=O)(=O)NCCC(O)c2ccoc2)c(C)c1 (configuration not stated),14.16%
2,O=C(O)C(F)(F)F.O=C1COC2(CCN(Cc3nccs3)CC2)CN1CC1CC1,-7.755%
3,O=C(c1cncc(Br)c1)N1CCC(O)(Cn2ccc3ccncc32)CC1,-1.363%
4,CC(C)Cn1cncc1CNC1CCSC1 (configuration not stated),0.928%
5,CC(=O)c1ccc(C(=O)N(C)Cc2nc(-c3ccccn3)no2)s1,-11.07%
6,O=C(O)C(F)(F)F.O=C(c1ccco1)N1C[C@H]2CCCN(Cc3cccs3)[C@H]2C1,-3.839%
7,O=C(CCn1ccc2cc(Br)ccc21)/N=c1\[nH]nc(C2CCCO2)s1 (configuration not stated),98.02%
8,N[C@H]1CCCN(C(=O)c2cnc(COc3ccccc3)nc2O)C1,-11.28%
9,COC(=O)c1ccc(N2CCN(C(=O)c3ccncc3)C(C)C2)cc1 (configuration not stated),-9.258%
10,O=C(CCc1ccccc1)N1CCn2cc(Cn3cncn3)nc2C1,-11.69%
11,COc1ccc(-c2nc(CN3CC(n4nc(C)cc4C)C3)no2)cc1,-0.6245%
12,Cl.c1ncc(-c2ccc(C3CNCCO3)nc2)cn1 (configuration not stated),106.1%
13,CC(C)c1nccn1C1CCCN(C(=O)c2cnc[nH]2)C1 (configuration not stated),-3.09%
14,CCC(CC)(CCCNC(=O)c1c(C)noc1C)C1OCCO1,-3.207%
15,CN(C)C(=O)N1C[C@@H]2CC[C@H](C1)N(Cc1nnc(-c3ccco3)o1)C2,70.33%
16,Cc1cc(C(=O)NCCN2CCC(C)CC2)nn1C(C)(C)C,102.5%
17,COc1cc(C(=O)NC(C)C)nc2c(C)cc(F)cc12,104.7%
18,COc1ccc(CC(=O)NCCCc2nnc3nc(C)cc(C)n23)cc1,140.8%
19,O=C(Cn1cccc2cc(-c3ccc(F)cc3)nc1-2)N1CCC(O)CC1,121.3%

# — ChEMBL document CHEMBL3988442, “University of Dundee, Small-Polar-MMV Screening Library” (2021)
